PubChem BioAssay (NCI)
The panel holds about 83,000 compounds, 20% with a hit somewhere; the sample as a whole holds those more often.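 Method: cells in 96-well plates; compound added at one concentration; 48 h incubation; percent growth measured; values under 10 scored active.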 Values without a mark were called inactive. Calls of active or inactive are those of the source.

Tested on: OVCAR-4 ovarian
Assay: NCI-60 one-dose screen, 48 h (100 = growth as untreated, 0 = no growth, -100 = all killed)
Conditions: 10 µM unless noted

Structure (SMILES)	growth
O=C(/C=C/c1cccc(O)c1)c1ccc(O)cc1	96.2%
ClC(Cl)c1nc(-c2cccs2)n2nc(-c3ccccc3)cc2n1	10.7%
CC1OC(O[C@@H]2C(O)C(CO)OC(O[C@H]3COC(O[C@H]4CC[C@]5(C)[C@H]6CC[C@]78OC[C@@]9(CC[C@](C)(C=O)C[C@H]97)[C@H](O)C[C@@]8(C)[C@]6(C)CC[C@H]5C4(C)C)[C@@H](OC4OC(CO)[C@@H](O)[C@@H](O)[C@@H]4O)[C@@H]3O)[C@H]2OC2OC[C@@H](O)[C@@H](O)[C@@H]2O)[C@@H](O)[C@@H](O)[C@H]1O (some centres not stated)	-50.9% (active)
O=C(CCCCCCN1CC(=O)N2[C@@H](c3cc(F)cc(F)c3)c3[nH]c4ccccc4c3C[C@H]2C1=O)NO	69.4%
N=c1c2cc(-c3ccccc3)oc2ncn1/N=C/c1ccccc1	93.2%
COc1cc(CNC(=O)/C=C/c2ccccc2)ccc1OCC(=O)NO	108%
C=C(C)[C@@H]1CC[C@]2(COS(C)(=O)=O)CC[C@]3(C)[C@H](CC[C@@H]4[C@@]5(C)CCCNC(C)(C)[C@@H]5CC[C@]43C)[C@@H]12	95.8%
C#CCOc1ccc(C(Nc2cc(Cl)ccc2Cl)c2nnnn2C2CCCCC2)cc1 (configuration not stated)	93.3%
Oc1ccc(CSc2nnc(-c3cnccn3)n2-c2ccccc2)c2cccnc12	16.5%
O=C(COc1ccc(C2SCC(=O)N2c2ccccc2)cc1)c1ccccc1 (configuration not stated)	107%
c1ccc(-c2c(-c3ccccc3)[n+](Cc3ccc4ccccc4c3)c(-c3ccccc3)n2Cc2ccc3ccccc3c2)cc1	-75% (active)
O=C1[C@H]2Cc3c([nH]c4ccccc34)[C@H](c3ccc(Cl)cc3)N2C(=O)CN1C1CCN(Cc2c(Cl)cccc2Cl)CC1	69.9%
COc1ccc(/C=C/C(=O)c2nnn(-c3ccc(Br)cc3)c2C)cc1OC	71.6%
CCC(CC)N1C(=O)/C(=c2\sc3n(c2=O)C2C(NN=3)N(CC)C(=O)N2CC)c2ccccc21 (configuration not stated)	38.4%
COc1ccc(-c2nnc(SCc3ccc(O)c4ncccc34)n2-c2ccccc2)cc1	13.6%
C=C(C)[C@@H]1CC[C@]2(C(=O)NCCCN(CCC#N)CCC#N)CC[C@]3(C)[C@H](CC[C@@H]4[C@@]5(C)CCC(=O)C(C)(C)[C@@H]5CC[C@]43C)[C@@H]12	105%
O=C(COc1ccc(C2SCC(=O)N2c2ccc(F)cc2)cc1)c1ccccc1 (configuration not stated)	110%
NCCN1CCN(c2nc(-c3ccccc3)nc3nc(-c4ccccc4)oc23)CC1	-59.7% (active)
Cc1ccc(NC(=O)c2cccc(CN3CCN(C)CC3)c2)cc1Oc1ccc(-c2[nH]nc3ncnc(N)c23)cc1	81.9%

Tested on: SK-OV-3 ovarian
Assay: as above
Conditions: 10 µM unless noted

Structure (SMILES)	growth
C=C1C(=O)O[C@@H]2C[C@@H](C)[C@H](OC)CC(=O)[C@](C)(OC(C)=O)C[C@H](OC(=O)/C(C)=C\C)[C@@H]12	96.8%
O=C1[C@H]2Cc3c([nH]c4ccccc34)[C@@H](c3ccc(Cl)cc3)N2C(=O)CN1C1CCN(Cc2c(Cl)cccc2Cl)CC1	108%
COc1ccc(Cn2cc3c(c2-c2ccccc2)CCCc2cnoc2-3)cc1	83.7%
COc1ccc(-c2oc3cc(O)cc(O)c3c(=O)c2OC)cc1O	19.2%
N/C(=N\OC(=O)CSc1nc2ccccc2s1)c1ccc2ccccc2c1	101%
CCOC(=O)C1=C(C)Nc2nc3ccccc3n2C1c1ccccc1 (configuration not stated)	113%
CS(=O)(=O)c1ccc(-c2nn(-c3ccccc3)cc2/C=N/NC(=O)c2ccncc2)cc1	109%
Cc1cc(O)c2c(c1)C(=O)C(c1c(C)cc3c(c1O)C(=O)C=CC3=O)=CC2=O	89.2%
N#Cc1c(NC(=O)c2ccccc2C(F)(F)F)sc2c1CCC(=O)C2	91.1%
CCOC(=O)C1=C(C)N=C2Sc3ccccc3N2C1c1ccccc1 (configuration not stated)	125%
CN(C)c1ncc(/C=C2\SC(=S)N(Cc3ccccc3Cl)C2=O)s1	107%
CCN1C(=O)N(CC)C2SC(N/N=C/c3ccc(OC)cc3)=NC21 (configuration not stated)	62.4%
O=C1[C@@H]2Cc3c([nH]c4ccccc34)[C@H](c3c(Cl)cccc3Cl)N2C(=O)CN1C1CCN(Cc2c(F)cccc2F)CC1	96.8%
CC1OC(O[C@@H]2[C@H](O)C(CO)OC(O[C@H]3COC(O[C@H]4CC[C@]5(C)[C@H]6CC[C@]78OC[C@@]9(CC[C@](C)(C=O)C[C@H]97)C(=O)C[C@@]8(C)[C@]6(C)CC[C@H]5C4(C)C)[C@@H](O)[C@@H]3O)[C@H]2OC2OC[C@@H](O)[C@@H](O)[C@@H]2O)[C@@H](O)[C@@H](O)[C@H]1O (some centres not stated)	86.8%
CC(=O)NC(C)(C)C(=O)N1CCC[C@H]1C(=O)NC(C)(C)C(=O)N[C@@H](C)C(=O)NC(C)(C)C(=O)NC(C)(C)C(=O)N[C@@H](CCC(N)=O)C(=O)NC(C)(C)C(=O)N[C@H](C(=O)NC(C)(C)C(=O)NCC(=O)N[C@@H](CC(C)C)C(=O)NC(C)(C)C(=O)N1CCC[C@H]1C(=O)N[C@H](C(=O)NC(C)(C)C(=O)NC(C)(C)C(=O)N[C@@H](CCC(N)=O)C(=O)N[C@@H](CCC(N)=O)C(=O)N[C@H](CO)Cc1ccccc1)C(C)C)C(C)C	17.1% [4.25 µM]
CC1(C)CC[C@]2(C(=O)O)CC[C@]3(C)C(=CCC4[C@@]5(C)C[C@@H](O)[C@@H]6OC(c7cccc([N+](=O)[O-])c7)OC[C@@]6(C)C5CC[C@]43C)C2C1 (some centres not stated)	105%
Oc1ccccc1-c1nnc(SCc2ccc(O)c3ncccc23)n1-c1ccccc1	8.88% (active)
O=c1c2c(O)cccc2oc2c3c(cc(O)c12)O[C@H]1OC=C[C@@H]31	78.9%
O=C(CN1C(=O)S/C(=C\c2ccccc2)C1=O)Nc1ccc(C(=O)/C=C/c2cc3ccccc3nc2Cl)cc1	82.5%

Structure (SMILES)	growth
O=C(/C=C/c1cccc(O)c1)c1ccc(O)cc1	112%
ClC(Cl)c1nc(-c2cccs2)n2nc(-c3ccccc3)cc2n1	20.2%
CC1OC(O[C@@H]2C(O)C(CO)OC(O[C@H]3COC(O[C@H]4CC[C@]5(C)[C@H]6CC[C@]78OC[C@@]9(CC[C@](C)(C=O)C[C@H]97)[C@H](O)C[C@@]8(C)[C@]6(C)CC[C@H]5C4(C)C)[C@@H](OC4OC(CO)[C@@H](O)[C@@H](O)[C@@H]4O)[C@@H]3O)[C@H]2OC2OC[C@@H](O)[C@@H](O)[C@@H]2O)[C@@H](O)[C@@H](O)[C@H]1O (some centres not stated)	-93.9% (active)
O=C(CCCCCCN1CC(=O)N2[C@@H](c3cc(F)cc(F)c3)c3[nH]c4ccccc4c3C[C@H]2C1=O)NO	60.9%
N=c1c2cc(-c3ccccc3)oc2ncn1/N=C/c1ccccc1	96.5%
COc1cc(CNC(=O)/C=C/c2ccccc2)ccc1OCC(=O)NO	98.9%
C=C(C)[C@@H]1CC[C@]2(COS(C)(=O)=O)CC[C@]3(C)[C@H](CC[C@@H]4[C@@]5(C)CCCNC(C)(C)[C@@H]5CC[C@]43C)[C@@H]12	107%
C#CCOc1ccc(C(Nc2cc(Cl)ccc2Cl)c2nnnn2C2CCCCC2)cc1 (configuration not stated)	100%
Oc1ccc(CSc2nnc(-c3cnccn3)n2-c2ccccc2)c2cccnc12	21.1%
O=C(COc1ccc(C2SCC(=O)N2c2ccccc2)cc1)c1ccccc1 (configuration not stated)	111%
c1ccc(-c2c(-c3ccccc3)[n+](Cc3ccc4ccccc4c3)c(-c3ccccc3)n2Cc2ccc3ccccc3c2)cc1	-92.9% (active)
O=C1[C@H]2Cc3c([nH]c4ccccc34)[C@H](c3ccc(Cl)cc3)N2C(=O)CN1C1CCN(Cc2c(Cl)cccc2Cl)CC1	98.5%
COc1ccc(/C=C/C(=O)c2nnn(-c3ccc(Br)cc3)c2C)cc1OC	90.3%
CCC(CC)N1C(=O)/C(=c2\sc3n(c2=O)C2C(NN=3)N(CC)C(=O)N2CC)c2ccccc21 (configuration not stated)	42.6%
COc1ccc(-c2nnc(SCc3ccc(O)c4ncccc34)n2-c2ccccc2)cc1	12.5%
C=C(C)[C@@H]1CC[C@]2(C(=O)NCCCN(CCC#N)CCC#N)CC[C@]3(C)[C@H](CC[C@@H]4[C@@]5(C)CCC(=O)C(C)(C)[C@@H]5CC[C@]43C)[C@@H]12	104%
O=C(COc1ccc(C2SCC(=O)N2c2ccc(F)cc2)cc1)c1ccccc1 (configuration not stated)	112%
NCCN1CCN(c2nc(-c3ccccc3)nc3nc(-c4ccccc4)oc23)CC1	100%
Cc1ccc(NC(=O)c2cccc(CN3CCN(C)CC3)c2)cc1Oc1ccc(-c2[nH]nc3ncnc(N)c23)cc1	78.8%
